Conditions in all cases: modulator concentration 10 µM
The test system of assay [1] is RAW-Dual (murine macrophage reporter line). Nature of the assay: NF-kB reporter (SEAP) activity fold change vs agonist alone; higher = enhanced NF-kB activity. The method, boiled down: (§1)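 Compound reached 10 μM final in each well by pin transfer, onto RAW-Dual murine macrophage reporter cells seeded at 50 000 per well in 384-well plates. After 1 hour at 37 °C, the cells were stimulated overnight with a PRR agonist. SEAP in the supernatant was read with QUANTI-Blue at 620 nm absorbance for NF-κB, and Lucia luciferase was read with QUANTI-Luc luminescence for IRF. Each signal was turned into fold change against the mean agonist-only control on the same plate, and two replicate plates were averaged with propagated errors.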

Assay [2] shares this test system. Nature of the assay: IRF reporter (Lucia luciferase) activity fold change vs agonist alone; higher = enhanced IRF activity. The method, boiled down:
as §1

The test system is the same in assay [3]. As to the kind of experiment: viability score (confluency relative to resting cells, overnight) (fraction); higher = more viable, active = viable (0.7 or more). The method, boiled down:
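RAW-Dual macrophages in 384-well plates were treated overnight with compound at 10 μM final. IncuCyte imaging recorded confluency, and IncuCyte software built two confluency masks across every imaged well. The viability score expresses confluency relative to resting cells and was judged against a cutoff, which a compound met only if both masks exceeded 70% of resting cells.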

Setting [4] is: agonist: CpG ODN 1826 0.5 ug/mL.

± gives the standard deviation.

On to `CCCCc1c(CCC)c(=N)c2ccccc2n1C.I`, for which the figures for the NF-kB reporter in assay [1] (setting [4]), in assay [1] (agonist: LPS 0.1 ug/mL) and in assay [1] (agonist: MPLA […]) were 0.992 ± 0.098, 1.18 ± 0.091 and 1.56 ± 0.15, respectively. For the same compound, the IRF reporter in assay [2] (agonist: 3'3'-cGAMP 10 ug/mL) worked out at 1.09 ± 0.048; in assay [2] (agonist: LPS 0.1 ug/mL) it was 1.67 ± 0.22; in assay [2] (agonist: MPLA […]), 2.14 ± 0.32. In addition, in assay [3], the viability score is 1.01 (active).

In the case of `O=C(O)c1ccc(-n2nc(-c3ccccc3O)nc2-c2ccccc2O)cc1`, the NF-kB reporter was 0.749 ± 0.082 in assay [1] (setting [4]), 0.917 ± 0.1 in assay [1] (agonist: LPS 0.1 ug/mL) and 1.11 ± 0.13 in assay [1] (agonist: MPLA […]). Also, the IRF reporter in assay [2] (agonist: 3'3'-cGAMP 10 ug/mL) came out at 0.902 ± 0.042; in assay [2] (agonist: LPS 0.1 ug/mL), 1.31 ± 0.14; in assay [2] (agonist: MPLA […]), 1.49 ± 0.15. Further, in assay [3], the viability score is 0.988 (active).

Turning to `Cc1ccc(S(=O)(=O)CCSc2cccc(C(=O)Nc3ccccc3)c2)cc1`, the NF-kB reporter in assay [1] (setting [4]) amounted to 0.992 ± 0.068; in assay [1] (agonist: LPS 0.1 ug/mL), 1.03 ± 0.087; in assay [1] (agonist: MPLA […]), 0.909 ± 0.1. Besides, the values for the IRF reporter in assay [2] (agonist: 3'3'-cGAMP 10 ug/mL), in assay [2] (agonist: LPS 0.1 ug/mL) and in assay [2] (agonist: MPLA […]) were 0.808 ± 0.03, 1.26 ± 0.13 and 1.08 ± 0.098, respectively. In addition, in assay [3], the viability score was 1 (active).

Consider `CSCCC(NC(C)=O)C(=O)NC1CCN(c2nc(C)nc3c2CCCC3)CC1` (stereo unspecified), for which the NF-kB reporter in assay [1] (setting [4]) came to 0.836 ± 0.061; in assay [1] (agonist: LPS 0.1 ug/mL), 1.06 ± 0.086; in assay [1] (agonist: MPLA […]), 0.896 ± 0.048. Besides, the IRF reporter in assay [2] (agonist: 3'3'-cGAMP 10 ug/mL) was determined as 0.957 ± 0.073; in assay [2] (agonist: LPS 0.1 ug/mL), 1.29 ± 0.18; in assay [2] (agonist: MPLA […]), 1.17 ± 0.16. The viability score in assay [3] is 0.999 (active).

With `COc1ccc(CCN(C)CCCC(C#N)(c2ccc(OC)c(OC)c2)C(C)C)cc1OC.Cl` (stereo unspecified), the NF-kB reporter in assay [1] (setting [4]) amounted to 0.742 ± 0.21; in assay [1] (agonist: LPS 0.1 ug/mL) it was 1.02 ± 0.25; in assay [1] (agonist: MPLA […]), 1.12 ± 0.082. Moreover, the IRF reporter stood at 0.572 ± 0.018 in assay [2] (agonist: 3'3'-cGAMP 10 ug/mL), 1.32 ± 0.26 in assay [2] (agonist: LPS 0.1 ug/mL) and 1.27 ± 0.12 in assay [2] (agonist: MPLA […]). In addition, the viability score in assay [3] is 0.977 (active).

With `CN1CCN(C2=Nc3ccccc3Oc3ccc(Cl)cc32)CC1` [Prestw-132], the NF-kB reporter in assay [1] (setting [4]) stood at 1.08 ± 0.22; in assay [1] (agonist: LPS 0.1 ug/mL), 0.804 ± 0.09; in assay [1] (agonist: MPLA […]) it was 0.812 ± 0.079. For the same compound, the IRF reporter in assay [2] (agonist: 3'3'-cGAMP 10 ug/mL) stood at 0.944 ± 0.054; in assay [2] (agonist: LPS 0.1 ug/mL) it was 1.08 ± 0.18; in assay [2] (agonist: MPLA […]), 0.961 ± 0.18. Also, the viability score in assay [3] was 1.03 (active).

Turning to `CCOC(=O)n1ccn(C)c1=S`, the NF-kB reporter in assay [1] (setting [4]) turned out to be 1.26 ± 0.21; in assay [1] (agonist: LPS 0.1 ug/mL), 1.04 ± 0.33; in assay [1] (agonist: MPLA […]) it was 0.909 ± 0.067. Besides, the IRF reporter in assay [2] (agonist: 3'3'-cGAMP 10 ug/mL) amounted to 0.913 ± 0.03; in assay [2] (agonist: LPS 0.1 ug/mL) it was 1.18 ± 0.48; in assay [2] (agonist: MPLA […]), 1.11 ± 0.09. The viability score in assay [3] is 0.992 (active).

`Br.NC(=O)C(c1ccccc1)(c1ccccc1)[C@@H]1CCN(CCc2ccc3c(c2)CCO3)C1`: the NF-kB reporter is 0.471 ± 0.18 in assay [1] (setting [4]), 1.25 ± 0.27 in assay [1] (agonist: LPS 0.1 ug/mL) and 1.53 ± 0.37 in assay [1] (agonist: MPLA […]). The IRF reporter worked out at 0.485 ± 0.015 in assay [2] (agonist: 3'3'-cGAMP 10 ug/mL), 1.15 ± 0.41 in assay [2] (agonist: LPS 0.1 ug/mL) and 1.41 ± 0.22 in assay [2] (agonist: MPLA […]). For the same compound, the viability score in assay [3] was 0.975 (active).

For `O=C(Nc1ccc(S(=O)(=O)Nc2nccs2)cc1)c1c(F)cccc1F`, the NF-kB reporter in assay [1] (setting [4]) is 0.984 ± 0.1; in assay [1] (agonist: LPS 0.1 ug/mL), 1.02 ± 0.058; in assay [1] (agonist: MPLA […]) it was 0.922 ± 0.06. The results for the IRF reporter in assay [2] (agonist: 3'3'-cGAMP 10 ug/mL), in assay [2] (agonist: LPS 0.1 ug/mL) and in assay [2] (agonist: MPLA […]) were 0.982 ± 0.026, 1.52 ± 0.23 and 1.14 ± 0.1, respectively. Further, the viability score in assay [3] is 1.01 (active).

Turning to `O=C(O)c1cc(S(=O)(=O)N2CCCCC2)c(Cl)cc1Cl`, the NF-kB reporter in assay [1] (setting [4]) amounted to 0.937 ± 0.082; in assay [1] (agonist: LPS 0.1 ug/mL), 1.04 ± 0.087; in assay [1] (agonist: MPLA […]), 0.965 ± 0.12. For the same compound, the IRF reporter turned out to be 0.912 ± 0.11 in assay [2] (agonist: 3'3'-cGAMP 10 ug/mL), 1.18 ± 0.11 in assay [2] (agonist: LPS 0.1 ug/mL) and 1.06 ± 0.28 in assay [2] (agonist: MPLA […]). In addition, the viability score in assay [3] is 1.01 (active).

In the case of `O=C(Cc1ccc([N+](=O)[O-])cc1)NN=Cc1cccnc1`, the NF-kB reporter amounted to 1.05 ± 0.083 in assay [1] (setting [4]), 1.02 ± 0.074 in assay [1] (agonist: LPS 0.1 ug/mL) and 0.972 ± 0.041 in assay [1] (agonist: MPLA […]). Further, the IRF reporter in assay [2] (agonist: 3'3'-cGAMP 10 ug/mL) turned out to be 0.86 ± 0.066; in assay [2] (agonist: LPS 0.1 ug/mL), 1.09 ± 0.053; in assay [2] (agonist: MPLA […]), 1.03 ± 0.14. The viability score in assay [3] is 1 (active).

For the compound `CC(C)(C)NC[C@H](O)COc1nsnc1N1CCOCC1.O=C(O)/C=C\C(=O)O`, the NF-kB reporter in assay [1] (setting [4]) was determined as 1.19 ± 0.2; in assay [1] (agonist: LPS 0.1 ug/mL), 1.13 ± 0.43; in assay [1] (agonist: MPLA […]) it was 0.917 ± 0.056. The IRF reporter in assay [2] (agonist: 3'3'-cGAMP 10 ug/mL) stood at 0.906 ± 0.031; in assay [2] (agonist: LPS 0.1 ug/mL) it was 1.3 ± 0.34; in assay [2] (agonist: MPLA […]) it was 1.21 ± 0.14. For the same compound, in assay [3], the viability score is 0.992 (active).

Consider `Cc1ccc(C(=O)NC(=Cc2cccc3ccccc23)C(=O)N2CCCC2)cc1`, for which the NF-kB reporter in assay [1] (setting [4]) came out at 0.957 ± 0.075; in assay [1] (agonist: LPS 0.1 ug/mL) it was 1.03 ± 0.067; in assay [1] (agonist: MPLA […]), 0.974 ± 0.086. In addition, the IRF reporter in assay [2] (agonist: 3'3'-cGAMP 10 ug/mL) was 0.966 ± 0.042; in assay [2] (agonist: LPS 0.1 ug/mL), 1.31 ± 0.23; in assay [2] (agonist: MPLA […]), 1.15 ± 0.22. Also, in assay [3], the viability score was 1.01 (active).

Values taken from the supplement of paper PMC10646978.
